LGR2 antag = inhibitors of bursicon-induced LGR2 CRE-luciferase signal, primary screen, cell-based, HEK293, CRE-luciferase reporter, bursicon stimulation; Drosophila bursicon receptor LGR2 (rickets); bursicon-stimulated, 4 h; inhibition, % at 9.99 µM; 0.35% of 380,000 active; AID 720647, 2013;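 active = drop in luminescence signal, shown as inhibition above about 50% in the replicate tests, limit read from the data, passing the limit was not always enough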;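 also: agonist challenge used bursicon conditioned medium at about half maximal strength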
TROY NFkB inh = inhibitors of TROY-driven NF-kB signaling, primary screen, Q293 LMP1-TROYcd cells, NF-kB luciferase, uHTS. AID 1347056, 2019. inhibition, % at 10 µM. 0.98% of 360,000 active. Q293 LMP1-TROYcd NF-kB luciferase reporter, 4 h;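 active = compounds whose plate-normalised and pattern-corrected inhibition of the luciferase reporter signal at the single screening dose is 50% or more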
TWEAK-Fn14 inh = inhibitors of TWEAK-Fn14 signaling, primary screen, luciferase reporter cells, uHTS; TWEAK-stimulated Fn14 reporter cells, luciferase luminescence, 8 h; inhibition, % at 10 µM; 2% of 360,000 active; AID 1159606, 2016; in the data active = inhibition above about 50%
HSP90 inh = HSP90 inhibitors, primary screen, cell lysate, luminescence; Heat shock protein HSP 90 (rabbit reticulocyte lysate; luciferase refolding); Rabbit reticulocyte lysate, luciferase refolding luminescence, 3 h; inhibition, % at 5.6 µM; 0.91% of 290,000 active; AID 1789, 2009;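 active = inhibition above the screen-wide mean plus 3 SD, computed separately per campaign, cut at about 16% in these data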;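 also: inhibitors lower the luminescence because luciferase stays unfolded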
HSP90 inh confirm = HSP90 inhibitors, confirmation, cell lysate, luminescence; rabbit reticulocyte lysate, luciferase refolding luminescence, 3 h; 64% of 2,300 active; inhibition, % at 5.9 µM; shares compounds with HSP90 inh; in the data active = inhibition above about 18%
FLuc counter = firefly luciferase inhibitors, HSP90 counter-screen, confirmation, artefact control for HSP90 inhibitor project, biochemical, luminescence, triplicate; shares compounds with HSP90 inh; purified native firefly luciferase; inhibition, % at 5.9 µM; 48% of 2,300 active; AID 1847, 2009;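 active = inhibition above the mean inhibition of all tested sample wells plus 3 SD, cut at about 10% in these data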
Target sequence (P08659 whole entry, looked up): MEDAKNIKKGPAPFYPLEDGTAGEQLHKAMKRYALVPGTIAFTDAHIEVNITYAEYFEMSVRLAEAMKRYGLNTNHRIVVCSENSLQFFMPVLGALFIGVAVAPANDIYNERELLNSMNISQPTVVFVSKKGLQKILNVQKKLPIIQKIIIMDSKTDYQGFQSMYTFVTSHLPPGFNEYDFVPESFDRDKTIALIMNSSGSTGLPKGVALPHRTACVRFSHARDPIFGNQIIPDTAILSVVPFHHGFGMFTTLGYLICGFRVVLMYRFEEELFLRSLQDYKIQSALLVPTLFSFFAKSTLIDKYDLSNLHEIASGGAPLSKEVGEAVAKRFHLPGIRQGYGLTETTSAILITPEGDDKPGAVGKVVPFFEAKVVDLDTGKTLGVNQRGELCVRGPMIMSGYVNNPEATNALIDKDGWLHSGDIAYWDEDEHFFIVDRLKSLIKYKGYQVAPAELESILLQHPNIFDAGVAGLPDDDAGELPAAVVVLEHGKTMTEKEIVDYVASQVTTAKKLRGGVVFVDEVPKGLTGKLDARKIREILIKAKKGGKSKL
Numbers stand for hits. Only some compounds are listed: those with a hit (about 2.2% of all), similar ones and a draw of the others.

For Cc1ccccc1-c1cc(C(=O)Nc2sc(C)c(C)c2C(N)=O)c2ccccc2n1 the results were TROY NFkB inh inactive, TWEAK-Fn14 inh inactive and HSP90 inh inactive.
`COc1ccc(CN(C)C[C@H]2Oc3ccc(NS(=O)(=O)c4ccc(OC)cc4)cc3CC(=O)N([C@@H](C)CO)C[C@@H]2C)cc1` gave LGR2 antag inactive.
Screening O=C1CN(C(=O)CNCc2ccc(Cl)cc2)c2ccccc2N1 returned LGR2 antag inactive, TROY NFkB inh inactive, TWEAK-Fn14 inh inactive, HSP90 inh 25.5, HSP90 inh confirm inactive and FLuc counter inactive.
`O=C(Nc1ccccc1)OCCN1CCN(Cc2ccccc2)CCC1=O` gave LGR2 antag inactive, TROY NFkB inh inactive, TWEAK-Fn14 inh inactive and HSP90 inh inactive.
Screening O=C(/C=C\Nc1ccc2c(c1)OCO2)c1ccccn1 returned TROY NFkB inh 74.7, TWEAK-Fn14 inh 104.2, HSP90 inh 71.3, HSP90 inh confirm 95.6 and FLuc counter 90.3.
`O=C1N/C(=C\c2nc3ccccc3s2)c2ccccc21` gave HSP90 inh 21, HSP90 inh confirm 53 and FLuc counter 25.
CCO[C@H]1OC(C(=O)N2CCN(C)CC2)=C[C@@H](c2csc3ccccc23)[C@@H]1CCCO was read as LGR2 antag inactive, TROY NFkB inh inactive, TWEAK-Fn14 inh inactive, HSP90 inh 18, HSP90 inh confirm inactive and FLuc counter inactive.
Screening COC(=O)C[C@H]1CC[C@H]2[C@H](COc3ccc(NC(=O)c4cccc(Cl)c4)cc3C(=O)N2C)O1 returned LGR2 antag inactive.
CO[C@@H]1CN(C)C(=O)c2ccc(NC(=O)NC(C)C)cc2OC[C@@H](C)N(C(=O)CC2CC2)C[C@H]1C was read as LGR2 antag inactive.
CC(C)NC(=O)N(C)C[C@@H]1OCCCC[C@@H](C)Oc2ccc(NS(=O)(=O)c3ccccc3)cc2C(=O)N([C@@H](C)CO)C[C@H]1C was read as LGR2 antag inactive.
Cc1ccc(C(=O)CCS(=O)(=O)c2ccc(F)cc2)cc1 was read as LGR2 antag inactive, TROY NFkB inh inactive, TWEAK-Fn14 inh inactive, HSP90 inh 38, HSP90 inh confirm 58 and FLuc counter 79.
Screening C[C@@H]1CCCCO[C@H](CN(C)C(=O)Nc2ccc(F)cc2)[C@@H](C)CN([C@H](C)CO)C(=O)c2cc(NC(=O)NC3CCCCC3)ccc2O1 returned LGR2 antag inactive.
`CC(C)CC#Cc1ccc2c(c1)O[C@@H](CN(C)Cc1cccc(F)c1)[C@H](C)CN([C@@H](C)CO)S2(=O)=O` gave LGR2 antag inactive.
Screening COc1ccc(C(=O)Nc2nc3ccccc3s2)cc1 returned LGR2 antag inactive, TROY NFkB inh inactive, TWEAK-Fn14 inh 98, HSP90 inh 37, HSP90 inh confirm 73 and FLuc counter 67.
`CCOC(=O)CS(=O)(=O)c1nc(-c2ccc(F)cc2)cc(C(F)(F)F)n1` gave TROY NFkB inh 51, TWEAK-Fn14 inh 57, HSP90 inh 53, HSP90 inh confirm inactive and FLuc counter inactive.
`C[C@@H](C(=O)Nc1ccc2c(c1)OCCO2)n1c(=O)[nH]c2ccccc2c1=O` gave LGR2 antag inactive, TROY NFkB inh 84, TWEAK-Fn14 inh 94, HSP90 inh 54, HSP90 inh confirm 66 and FLuc counter 69.
Screening CCCc1nn(C)c(C(=O)Nc2ccccc2)c1Cl returned LGR2 antag inactive, TROY NFkB inh 76, TWEAK-Fn14 inh 81, HSP90 inh 36, HSP90 inh confirm 52 and FLuc counter 54.
N#Cc1cc2cc3c(cc2nc1SCC(=O)N1CCOCC1)OCCO3 was read as LGR2 antag inactive, TROY NFkB inh 76, TWEAK-Fn14 inh 97, HSP90 inh 21, HSP90 inh confirm 17 and FLuc counter inactive.
CC(=O)N(C)c1ccc(N=NC2C(=O)N(C(N)=S)N=C2C)cc1 (stereo unspecified) was read as LGR2 antag inactive, TROY NFkB inh inactive, TWEAK-Fn14 inh inactive, HSP90 inh 18, HSP90 inh confirm 18 and FLuc counter inactive.
For COc1ccc(-c2cc3nc(NCc4ccc(NC(C)=O)cc4)n(C)c(=O)c3s2)cc1OC the results were LGR2 antag inactive, TROY NFkB inh inactive and TWEAK-Fn14 inh inactive.
Screening O=C(Nc1ccc(S(=O)(=O)NC2=NCCCCC2)cc1)c1ccc(Cl)c([N+](=O)[O-])c1 returned LGR2 antag inactive, TROY NFkB inh inactive and TWEAK-Fn14 inh inactive.
Nc1ccc(Br)c2cccnc12 was read as LGR2 antag inactive, TROY NFkB inh inactive, TWEAK-Fn14 inh inactive, HSP90 inh 17, HSP90 inh confirm inactive and FLuc counter inactive.
For CCCC(=O)OC/C(O)=C(\C#N)c1nc2ccccc2[nH]1 the results were LGR2 antag inactive, TROY NFkB inh inactive, TWEAK-Fn14 inh inactive and HSP90 inh inactive.
